Assay results published in PubChem BioAssay (NCI).
This is part of a sample that, as a whole, favours compounds with a hit. Of some 79,000 tested, about 15% had one in any assay. A number with no mark means an inactive call. The source made the active and inactive calls. Cut-off read from the data, not from the text of the source: active = growth inhibition above about 70%; inactive = the rest.

Experiments:
[1] = NCI Yeast Anticancer Drug Screen. Data for the rad50 strain (AID 155);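 note: 0% = growth of vehicle-only cultures of the same strain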; settings: S. cerevisiae rad50 strain growth inhibition; at 50.0 µM; stronger effect = higher value
Outline: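 Cells are treated with compound, grown, and their growth is then scored against vehicle-only cultures of the same repair-deficient yeast strain.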

[2] = NCI Yeast Anticancer Drug Screen. Data for the mec2-1 strain (AID 157); settings: S. cerevisiae mec2-1 strain, at 50.0 µM, stronger effect = higher value
Outline: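 Cells of the genetically defined mec2-1 yeast strain are incubated with test compound. Inhibition of growth is calculated against vehicle-treated controls.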

[3] = NCI Yeast Anticancer Drug Screen. Data for the sgs1 mgt1 strain (AID 161);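 note: 0% = growth of cultures given vehicle only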; settings: S. cerevisiae sgs1 mgt1 strain, at 50.0 µM, stronger effect = higher value
Outline: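 Test agents were incubated with a DNA-repair-mutant yeast strain. Growth was then read and compared against vehicle-treated controls.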

[4] = NCI Yeast Anticancer Drug Screen. Data for the cln2 rad14 strain (AID 165);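 note: 0% = growth equal to vehicle treated cultures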; settings: S. cerevisiae cln2 rad14 strain, at 50.0 µM, stronger effect = higher value
Outline: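 The screen exposed genetically defined yeast (cln2 rad14) to test compounds and scored growth inhibition relative to vehicle-treated controls.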

[5] = NCI Yeast Anticancer Drug Screen. Data for the bub3 strain (AID 167); settings: S. cerevisiae bub3 mutant strain, at 50.0 µM, stronger effect = higher value
Outline: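 Part of a panel of yeast mutants defective in DNA damage repair or cell cycle regulation. Each strain is grown with compound, and inhibition is calculated relative to solvent-treated cultures.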

[6] = NCI Yeast Anticancer Drug Screen. Data for the mlh1 rad18 strain (AID 175); settings: S. cerevisiae mlh1 rad18 strain growth inhibition; at 50.0 µM; stronger effect = higher value
Outline: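 Compound-treated yeast growth, normalised to vehicle controls. Strain bears defined DNA repair mutations.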

SMILES | growth inhibition [1] | growth inhibition [2] | growth inhibition [3] | growth inhibition [4] | growth inhibition [5] | growth inhibition [6]
CCc1nc2c(cnn2C)c(=O)n1-c1ccccc1 | -5% | -6.35% | -1.2% | 3.9% | 10.6% | 7.55%
CC(C)COC(=O)N1N=NC2C3OC(CC3=O)C21 (stereo unspecified) | -4.7% | -17.1% | -8.1% | 8.8% | -13.2% | -15.7%
COC1(OC)CCC(OC)(OC)C(OC)(OC)C1(OC)OC | 4.75% | 8.1% | 11.7% | -4.2% | -16.2% | 2.75%
CCOC(=O)c1ccc(Cl)cc1 | -14% | -16.8% | -25.1% | -23.8% | -30.8% | -25.1%
Oc1ccccc1C=Nc1ccc(I)cc1.Oc1ccccc1C=Nc1ccc(I)cc1.[Co] | 15.8% | 23.1% | 18.6% | 9.45% | 17.6% | 36.8%
Nc1c2cc3ccc2nc2ccc(cc12)OCCOCCOCCOCCOCCOCCO3 | -3.05% | -16.1% | -9.55% | -12% | -0.35% | -21.2%
O=C(O)C(=Cc1ccc([N+](=O)[O-])cc1)C(=O)O | 11.1% | -21.8% | 5.95% | -7.35% | -0.7% | -11.6%
CCOC(=O)NCc1ccccc1 | 19% | 8.7% | 10.3% | 2.6% | -6.35% | 20.1%
CC(C#N)Nc1ccc(Oc2ccc(C(C)(C)c3ccc(Oc4ccc(NC(C)C#N)cc4)cc3)cc2)cc1 (stereo unspecified) | 6.25% | -2.6% | -8.3% | 7.1% | -23.6% | -40.1%
NC(CSCCSCCSCC(N)C(=O)O)C(=O)O (stereo unspecified) | -4.45% | 0.1% | 11.2% | -9.05% | -38.4% | -4.5%
O=Cc1ccc(-c2cccc([N+](=O)[O-])c2)s1 | 4.9% | 6.1% | -14.1% | 19.9% | 6.1% | 1.85%
COc1nc2c(c(O)c(C)c(=O)n2OC2OC(COC(C)=O)C(OC(C)=O)C(OC(C)=O)C2OC(C)=O)c(=O)n1C (stereo unspecified) | -2.1% | -15.8% | 7.95% | -7.75% | 0.45% | 2.3%
N#Cc1ncn(CCO)c1N | 8.7% | -22.4% | 3.3% | 3.9% | -3.95% | -43.5%
O=C(O)c1cccc(N=Nc2ccccc2)c1O | 22.1% | -12.4% | 4.65% | -7.1% | 6.05% | 10.7%
C=C(CCC(Cl)C(O)CO)[Si](C)(C)C (stereo unspecified) | 37.5% | -19.2% | 52% | 45.3% | 49.2% | 48.6%
Cc1cc(OC(=O)c2c(C)cc(OC(=O)c3c(C)cc(O)cc3O)cc2O)cc(O)c1C(=O)O | -7.15% | -44.7% | -19.4% | -3.55% | -27.4% | -2.15%
OC1CCCC2OC2CC1 (stereo unspecified) | 0.4% | 6.55% | -9.5% | 11.7% | 7.25% | 13.9%
C=C(CC(O)c1ccccc1)C(=O)Nc1ccccc1OC (stereo unspecified) | 25.9% | 0.45% | 13.3% | 1.25% | 6.3% | 4.1%
c1cc2c3c(c1)ccc1cccc(c13)C2 | 39.6% | -26.2% | 12.8% | 11.9% | 24.6% | 27.1%
CCCCNC(=S)N(CCCC)CCCC | 21.8% | 18.2% | 10.3% | -16.2% | 30.9% | 13.1%
O=c1ccc2cc3c(cc2[nH]1)OCO3 | 2.5% | -1.25% | -4.2% | -39.5% | -9.2% | 7.05%

SMILES | growth inhibition [1] | growth inhibition [2] | growth inhibition [3] | growth inhibition [4] | growth inhibition [5] | growth inhibition [6]
O=[N+]([O-])c1ccccc1N/N=C/c1ccccc1 | -10.2% | 7.1% | 2.6% | -65.9% | 8.35% | 10.8%
CN(C)CCCNC(=O)NCCCCCCNC(=O)NCCCN(C)C | 13.1% | -9.85% | 31.7% | 18.4% | 32.4% | 19%
Cn1cnc([N+](=O)[O-])c1Sc1ccncc1S(N)(=O)=O | -5.65% | -14.4% | 0.2% | 2.1% | 6.5% | -9.15%
CCOC(=O)NC1OC(C(N)=O)C(O)C(O)C1O (stereo unspecified) | 2.25% | -5.7% | 3.4% | -33.3% | 4.5% | 1.4%
CC1(C)OCCS1 | -4.2% | 18.1% | 6.7% | 18.6% | 20.6% | 13.9%
O=S(=O)(c1ccc(Nc2nnc(-c3ccccc3)s2)cc1)N1CCCCC1 | -4% | 12.8% | 42.3% | -23.1% | 40.9% | 5.65%
CCC/C=N/NS(=O)(=O)c1ccc(C)cc1 | 32.1% | 15.7% | 30.8% | 11.8% | -29.9% | 12.6%
CC(/C=C/c1ccccc1)=N\NC(=S)N/N=C(C)/C=C/c1ccccc1 | 10.5% | 37.6% | 21.5% | 9.3% | 49.5% | 11.1%
CC[N+](C)(CC)c1cccc(OC(=O)N2CCCCC2)c1 | 7.8% | 3.45% | 16.4% | 0.2% | -4.75% | -16.9%
CCN(CC)CCC1CCNCC1 | 0.5% | -25.2% | -1.8% | 15.8% | -3.9% | 5.75%
CN(C(=O)C12C3C4C1C1C2C3C41C(N)=O)C(C)(C)C (stereo unspecified) | 9.6% | 7.8% | 4.35% | 25.1% | 18.5% | -6.3%
O=CC1=CCC2c3[nH]c4ccccc4c3CCN2C1 (stereo unspecified) | 24.9% | 20.5% | 25.7% | 27.2% | 28.2% | 19.8%
CCCCCCCCCCCCCCCCO | -14.4% | -14.2% | -13.6% | -16.3% | -15.2% | -12.4%
Cc1ccc(S(=O)(=O)Nc2ccc3ncsc3c2[N+](=O)[O-])cc1 | 97.2% (active) | 98.7% (active) | 98.3% (active) | 98.2% (active) | 98% (active) | 98% (active)
N=C(N)c1cccc(NC(=O)CCc2ccccc2)c1 | -7.3% | -14.6% | -17.8% | -29.1% | 0.95% | 1.9%
CCc1c(CBr)c(=O)[nH]c2ccccc12 | 8.7% | -8.1% | -10.8% | 0.9% | 1.3% | 2.55%
COc1ccc(NCc2cnc3nc(N)nc(N)c3c2C)cc1 | 7% | 6.6% | 16.6% | 16.5% | 1.85% | -49%
NC(=O)N/N=C/c1ccc2c(c1)OCO2 | 20.1% | -7.9% | 0% | 8.45% | -0.15% | 13.8%
CCOC(=O)C(C=C(C)C)(CC)C(=O)OCC | 2.5% | -17% | -5.7% | -4.55% | -17.1% | -21.9%
COC(=O)C1=C(O)C(C(=O)OC)[C@@]2(O)[C@@H](C(=O)OC)CC[C@@H]1[C@@H]2C(=O)OC (stereo partly specified) | -1.45% | -9.1% | -13.8% | 3% | -3.5% | 8.95%
